From PubChem BioAssay (NCI)
This is part of a sample that, as a whole, favours compounds with a hit. Of some 83,000 tested, about 20% had one in any assay.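 48-hour exposure, single concentration, 96-well plates; percent growth endpoint where 0 means no net growth. Active: below 10.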 A number with no mark means an inactive call. The source made the active and inactive calls.

Key:
Assay in all cases: NCI-60 one-dose screen, 48 h (100 = growth as untreated, 0 = no growth, -100 = all killed)
Conditions in all cases: 10 µM unless noted
[1] = system: EKVX NSCLC
[2] = system: SN12C renal
[3] = system: UO-31 renal
[4] = system: TK-10 renal
[5] = system: ACHN renal
[6] = system: CAKI-1 renal
[7] = system: CCRF-CEM leukemia
[8] = system: MOLT-4 leukemia
[9] = system: SR leukemia
[10] = system: RPMI-8226 leukemia
[11] = system: OVCAR-8 ovarian
[12] = system: OVCAR-5 ovarian
[13] = system: OVCAR-4 ovarian
[14] = system: IGROV1 ovarian
[15] = system: OVCAR-3 ovarian
[16] = system: HS 578T breast
[17] = system: NCI/ADR-RES ovarian
[18] = system: T-47D breast
[19] = system: SK-OV-3 ovarian
[20] = system: A498 renal

Row | SMILES | growth [1] | growth [2] [%] | growth [3] | growth [4] [%] | growth [5] | growth [6] | growth [7] | growth [8] | growth [9] | growth [10] | growth [11] | growth [12] [%] | growth [13] | growth [14] | growth [15] | growth [16] | growth [17] | growth [18] | growth [19] [%] | growth [20]
1 | COC(=O)c1ccc(NC(=S)N2CCc3ccc([N+](=O)[O-])cc3C2)cc1O | 99.2% | 99.8 | 85.5% | 137 | 95.4% | 92.7% | 94.9% | 91.7% | 95.5% | 101% | 101% | 103 | 112% | 99% | 116% | 102% | 107% | 103% |  | 
2 | NS(=O)(=O)c1cccc(Nc2nc(SCC(=O)c3ccc(Br)cc3)nc3ccccc23)c1 | 64.8% | 74.9 | 59.6% | 124 | 28% | -11.3% (active) | 68.6% | 44% | 37.1% | 46.1% | 39.5% | 115 | 43.6% |  |  | 59.6% |  | 31.9% | 90.1 | 
3 | C#Cc1nc(C2=C(C)C(OC(=O)CCC(=O)O)CC2)cs1 (centres undefined) | 99.2% | 101 | -19.3% (active) | 157 | 103% | 101% | 93.9% | 106% | 64.1% | 102% | 99.3% | 125 | 108% | 5.79% (active) | 121% | 92.5% | 89.7% | 98% | 125 | 
4 | COc1cc(/C=C/C(=O)c2ccc(F)cc2)ccc1Oc1nc(NCCO)nc(N2CCOCC2)n1 | 82.8% | 84.6 | 61.2% | 146 | 70.9% | 71.9% | 4.33% (active) | 6.59% (active) | -0.24% (active) | -1.38% (active) | 86.1% | 98.8 | 88.4% | 70.6% |  | 83.8% | 78.9% | 96.5% | 113 | 
5 | N#Cc1c(-c2ccc(Cl)cc2)nc2c(-c3ccccc3)c(Nc3ccccc3)nn2c1N | 60.6% | 77.5 | 34.8% | 139 | 11% | 35.1% | 67.9% | 61% | 36.9% | 54.1% | 48.6% | 67.4 | -7.41% (active) |  | 58.4% | 37.3% |  | 52.9% | 42.7 | 
6 | COc1cc(/C=C/C(=O)c2ccc(C(F)(F)F)cc2)ccc1Oc1nc(NCCO)nc(N2CCOCC2)n1 | 93.7% | 86.9 | 70.5% | 111 | 86.2% | 82.7% | 4.08% (active) | 3.51% (active) | -8.21% (active) | -16.1% (active) | 95.9% | 101 | 96% | 92.5% | 109% | 82% |  | 83.5% | 101 | 
7 | CCCC(=O)NC(c1ccc(N(CC)CC)cc1)c1cc(C)c2cccnc2c1O (centres undefined) | 19.2% | 26.6 | 3.42% (active) | 31.6 | 10.7% | 18.7% | 6.15% (active) | 8.44% (active) | 5.57% (active) | 22.6% | 20.5% | 58 | 40.3% | 14.1% | 18.6% | 50% | 6.31% (active) | 26.3% | 42 | 
8 | Cn1ccnc1C(=O)/C=C/c1ccc(NC(=O)Nc2ccccc2)cc1 | 16.5% | 45.6 | 40.7% | 85.9 | 26.8% | 31.9% | 7.34% (active) | 4.35% (active) | -3.08% (active) | 8.95% (active) | -1.17% (active) | 14.8 | 42.7% | 19.2% | 6.45% (active) | 5.48% (active) | 22.2% | 15.7% | 13.3 | 
9 | COC(=O)C1CCCN(S(=O)(=O)/N=C2\NC(=O)NC2=C(Cl)Cl)C1 (centres undefined) | 104% | 102 | 92.2% | 74.6 | 109% | 102% | 58% | 96.3% | 28.6% | 0.297% (active) | 105% | 130 | 119% | 107% | 122% | 110% | 111% | 68.2% | 106 | 
10 | COc1cc(OC)c(S(=O)(=O)NNC(=O)c2ccncc2)cc1C(=O)/C=C/c1ccc(C)cc1 | 85.7% | 95.8 | 77.5% | 145 | 98.1% | 72.4% | 8.66% (active) | 42.2% | 21.9% | 20.3% | 88.3% | 110 | 91.3% | 72.7% | 81% | 80.5% | 107% | 72.7% |  | 
11 | NS(=O)(=O)c1cccc(Nc2nc(SCC(=O)c3ccc([N+](=O)[O-])cc3)nc3ccccc23)c1 | 70.9% | 56.9 | 40.5% | 95.6 | 45.8% | 27.6% | 12% | -6.08% (active) | 17.5% | -9.57% (active) | 24.1% | 108 | 43% | 16.6% | 36.5% | 65.6% | 72.7% | 10.8% |  | 
12 | COc1cc(/C=C/C(=O)c2cc(OC)c(OC)c(OC)c2)ccc1OCc1ccccc1 | 51.6% | 69.7 | 45.5% | 153 | 60% | 42% | 4.39% (active) | 26.2% | 6.67% (active) | -12.4% (active) | 16.8% | 47 | 41.2% | 35.3% | 26% | 88.9% | 14.4% | 41.8% |  | 
13 | O=C1c2c(c3c4cc(Br)ccc4[nH]c3c3ccc4ccccc4c23)C(=O)N1CCO | 100% | 89.5 | 78% | 160 | 73.7% | 69.6% | 64.6% | 70.5% | -6.75% (active) | 80.3% | 85.2% | 108 | 104% | 73.9% |  | 103% | 90.5% | 51.5% | 89.3 | 
14 | C#Cc1nc(C2=C(C)C(=O)/C(=N/OC(C)=O)C2)cs1 | 97.5% | 99 | -92.1% (active) | 151 | 26.3% | 58.5% | 80.8% | 87.7% | 13.4% | 32.3% | 78.3% | 99.4 | 89.9% | -37.2% (active) |  | 90.7% | 1.61% (active) | 79.9% | 104 | 
15 | Cc1cc(C(NC(=O)CCCCCNc2cccc3c2C(=O)N(C2CCC(=O)NC2=O)C3=O)c2cccnc2)c(O)c2ncccc12 (centres undefined) | 34.3% | 20.1 | 18.7% | 19.2 | 35.6% | 14.2% | -4.83% (active) | 1.29% (active) | 11.6% | 14.6% | 11.1% | 49.8 | 19.4% | 9.13% (active) | 14.2% | 1.22% (active) | 79.6% | 12.1% |  | 
16 | N#Cc1ccc(C(=O)CSc2nc(Nc3ccc(S(N)(=O)=O)cc3)c3ccccc3n2)cc1 | 104% | 100 | 95.6% | 110 | 108% | 102% | 94.7% | 106% | 95.9% | 101% | 109% | 110 | 113% | 110% |  | 103% | 111% | 103% | 116 | 
17 | CC(C)(C)Nc1nc2c(OCCc3ccccc3)cccn2c1-c1ccc(Cl)cc1 | 5.46% (active) | 10.3 | 0.0667% (active) | 20.8 | 8.77% (active) | 29.3% | 6.47% (active) | 4.83% (active) | 1.41% (active) | -16.1% (active) | 26.3% | 29.4 | 18.2% | 23.8% | 6.36% (active) | 70.3% |  | 8.79% (active) | 42.2 | 
18 | COc1cc(/C=C/C(=O)c2ccccc2)ccc1Oc1nc(NCCO)nc(N2CCOCC2)n1 | 95.5% | 97.3 | 80.8% | 124 | 98.4% | 86.2% | 30.3% | 71.3% | 8.72% (active) | 54.5% | 99.1% | 108 | 109% | 100% | 124% | 98% | 107% | 93.6% |  | 
19 | COC(=O)C1CN(S(=O)(=O)/N=C2\NC(=O)NC2=C(Cl)Cl)C1 | 104% | 101 | 88.7% | 139 | 106% | 101% | 95.5% | 104% | 94.4% | 85.2% | 99.9% | 116 | 123% | 109% | 116% | 104% | 109% | 81% | 113 | 
20 | Nc1cc(-c2c[nH]c3ccc(Cl)cc23)nc2cc(-c3c[nH]c4ccc(Cl)cc34)nn12 | 54.4% | 70.8 | 61.3% | 66.2 | 24.3% | 35.6% | 42% | 33.3% | 10.1% | 59.4% | 70.7% | 59.7 | 58.6% | 41.7% | 75.9% | 74.3% | 60.4% | 51.6% |  | 
21 | COC1CCN(Cc2ccc3c(NNC(=O)c4cnccn4)nc4cc(F)ccc4n23)C1 (centres undefined) | 29.9% | 24.1 | 18.6% | 40.8 | 14.1% | 16.8% | 1.87% (active) | 8.05% (active) | 1.51% (active) | 20.2% | 14.4% | 49.9 | 21% | 24.2% |  | 68.5% | 24% | 24.2% |  | 
22 | O=C1/C(=C/C2=Cc3ccccc3OC2)SC(=S)N1c1ccc(F)cc1 | 94.7% | 93 | 86.3% |  | 76% | 90.6% | 109% | 108% | 97.2% | 104% | 105% | 100 | 96.1% | 95.9% | 109% | 99.2% | 108% | 87.7% | 108 | 71.6%
23 | C#C[C@]1(O)CC[C@H]2[C@@H]3CC=C4c5sc(-c6ccc(F)cn6)nc5CC[C@]4(C)[C@H]3CC[C@@]21C | 25.4% | 58.7 | 52.7% |  | 47.2% | 20.6% | 8.87% (active) | -7.92% (active) | -2.25% (active) | -26% (active) | 42.8% | 59.9 | 57.8% | 49.8% | 56.2% | -16.2% (active) | 44.8% | 39.9% | 21.2 | -24.7% (active)
24 | COc1ccc(NC2=C(Cl)C(=O)C(C)=C(C)C2=O)cc1OC | 74.3% | 88.9 | 90.3% | 170 | 91.4% | 89.4% | 15.3% | 40.1% | 84.5% | 88.7% | 97.5% | 103 | 22% | 39.7% | 95.6% | 91.2% |  | 23.5% |  | 
